# Test results reported in the supplement of paper PMC12350171.
# Where a name gives a salt, the structure may show the parent alone. Unmarked numbers belong to inactive results.
# Assays:
# Conditions in all cases: 20 µM
# [1] = system: Salmonella enterica typhimurium; assay: growth AUC normalised to DMSO control (fraction of control); higher = less growth inhibition, active = hit call of the paper
# Method in brief: (§1)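 Pathogens passaged twice anaerobically were inoculated at a starting OD578 of 0.01 into pre-reduced mGAM plates with drug at 20 μM and 1% DMSO, sealed with breathable membranes. Haemophilus parainfluenzae medium was supplemented with hemin and NAD. OD578 was read hourly for 24 h, with three biological replicates. Growth-curve AUC was computed by the trapezoidal rule up to the exponential-to-stationary transition and normalised to DMSO controls on the same plate.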
# [2] = system: Shigella flexneri; assay: as above
# Method in brief: as §1
# [3] = system: Vibrio cholerae; assay: as above
# Method in brief: as §1
# [4] = system: Yersinia pseudotuberculosis; assay: as above
# Method in brief: as §1
# [5] = system: P. vulgatus RND KO; assay: growth AUC normalised to DMSO control (median) (fraction of control); higher = less growth inhibition, active = hit call of the paper
# Method in brief: (§2)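 For normalised area under the curve, growth curves were truncated at entry into stationary phase, integrated by the trapezoidal rule and divided against vehicle wells on the same plate. The curves came from strains passaged twice overnight without oxygen and then grown in mGAM in 96-well plates at a starting OD578 of 0.01. Each well held an approved-drug library compound at 20 μM with 1% DMSO, and OD578 was read hourly for 24 h in an anaerobic incubator. Values are medians of three biological replicates.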
# [6] = system: P. vulgatus WT; assay: as above
# Method in brief: as §2
# [7] = system: S. enterica typhimurium WT; assay: as above
# Method in brief: as §2
# [8] = system: S. enterica typhimurium tolC KO; assay: as above
# Method in brief: as §2
# 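Wherever growth AUC normalised to DMSO control (median) is given: active when median AUC fell below 0.1.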
SMILES,growth AUC normalised to DMSO control [1],growth AUC normalised to DMSO control [2],growth AUC normalised to DMSO control [3],growth AUC normalised to DMSO control [4],growth AUC normalised to DMSO control [5],growth AUC normalised to DMSO control [6],growth AUC normalised to DMSO control [7],growth AUC normalised to DMSO control [8]
O=C(CCCN1CC=C(n2c(=O)[nH]c3ccccc32)CC1)c1ccc(F)cc1 [Droperidol],0.989,0.985,0.892,0.98,0.982,0.976,0.99,0.936
O=C1c2c(O)cccc2Cc2cccc(O)c21 [Anthralin],1.02,0.987,1.03,1.02,0.861,0.834,0.989,0.985
CC=C(C)C(=O)OC1C(OC(C)=O)C2(CO)C(O)CC3(C)C(=CCC4C5(C)CCC(OC6OC(C(=O)O)C(OC7OC(CO)C(O)C(O)C7O)C(O)C6OC6OC(CO)C(O)C(O)C6O)C(C)(CO)C5CCC43C)C2CC1(C)C (stereo not drawn) [Beta-Escin],0.997,1,0.995,0.999,0.998,0.981,0.977,1
CN1CCN2c3ccccc3Cc3ccccc3C2C1 (stereo not given) [Mianserine hydrochloride],0.986,0.986,0.868 (active),0.956,1.03,1.03,0.994,1
CN(C)CC/C=C1/c2ccccc2COc2ccc(CC(=O)O)cc21 [Olopatadine hydrochloride],1.02,0.963,1.03,1.02,0.99,0.984,0.992,0.992
COc1ccc(CN(CCN(C)C)c2ccccn2)cc1 [Pyrilamine maleate],0.974,0.995,0.969,1.01,0.986,0.979,0.993,0.987
NCCCC(O)(P(=O)(O)O)P(=O)(O)O [Alendronate sodium],1.03,1.05,1.1,1.02,1.05,1.06,1,0.99
Nc1nc2c(ncn2COC(CO)CO)c(=O)[nH]1 [Ganciclovir],0.988,0.996,1,0.99,0.978,0.971,0.992,0.993
CCOC(=O)n1ccn(C)c1=S [Carbimazole],0.98,1,0.981,0.998,0.993,1.01,0.996,1.01
"c1ccc(CNc2ncnc3nc[nH]c23)cc1 [Aminopurine, 6-benzyl]",1,1,0.953,1.01,1,0.985,1,0.995
CN(C)CCCO[C@@H]1[C@H]2OC(C)(C)O[C@H]2O[C@@H]1[C@H](O)CO [Amiprilose hydrochloride],0.904,1,0.986,0.997,0.969,0.966,1.01,1
O=C1NCC2(CCN(CCc3ccccc3)CC2)O1 [Fenspiride hydrochloride],0.967,0.947,0.994,0.971,0.988,0.974,1,0.993
NS(=O)(=O)c1cc2c(cc1Cl)N=C(CSCc1ccccc1)NS2(=O)=O [Benzthiazide],0.998,0.958,0.947,1.01,0.99,0.992,1.01,0.996
CN(C)CCCN1c2ccccc2Sc2ccccc21 [Promazine hydrochloride],0.936,0.945,0.86 (active),0.965,0.821,0.776,0.991,0.971
CN(C)CCOC1=Cc2ccccc2Sc2ccc(Cl)cc21 [Zotepine],1.01,1,0.877,1,0.935,0.874,1.01,0.959
Cc1ccc(C)c(OCCCC(C)(C)C(=O)O)c1 [Gemfibrozil],0.997,0.972,0.983,1,0.969,0.972,1,0.977
CCn1cc(C(=O)O)c(=O)c2cc(F)c(N3CCNCC3)nc21 [Enoxacin],0.00943 (active),0.0451 (active),0.033 (active),0.0435 (active),0.136,0.419,0.00979 (active),0.00708 (active)
CN(c1nccc(=O)[nH]1)C1CCN(c2nc3ccccc3n2Cc2ccc(F)cc2)CC1 [Mizolastine],1.02,1.04,1.02,1.01,0.929,0.921,1.01,0.906
Cn1cnc([N+](=O)[O-])c1Sc1ncnc2[nH]cnc12 [Azathioprine],1,0.992,1.01,1.01,0.955,0.92,1.02,0.998
CN(Cc1ccc(C(C)(C)C)cc1)Cc1cccc2ccccc12 [Butenafine hydrochloride],0.974,0.968,0.926,0.99,0.967,0.96,0.995,0.957
NC(=O)N/N=C/c1ccc([N+](=O)[O-])o1 [Nitrofural],0.713 (active),0.154 (active),0.01 (active),0.875 (active),0.0943 (active),0.254,0.902,0.818
O=C1C(CC[S+]([O-])c2ccccc2)C(=O)N(c2ccccc2)N1c1ccccc1 (stereo not given) [Sulfinpyrazone],0.996,1,1,0.971,1,1.01,0.998,0.985
OC(Cn1cncn1)(Cn1cncn1)c1ccc(F)cc1F [Fluconazole],1.01,1.03,1.04,1.01,1.01,1.06,1.01,1
OC(CCCN1CCCCC1)(c1ccccc1)c1ccccc1 [Diphenidol hydrochloride],0.999,1,1,1.01,1.04,1.04,1,0.987
Cc1noc(NS(=O)(=O)c2ccc(N)cc2)c1C [Sulfisoxazole],0.995,1,1.03,0.971,1,1.05,0.997,0.98
CC[C@]12CCCN3CCc4c(n(c5ccccc45)[C@@](O)(C(=O)OC)C1)[C@@H]32 [Vincamine],1.02,0.979,0.995,0.989,1.02,1.05,1.02,1
CC1(C)S[C@@H]2[C@H](NC(=O)[C@H](C(=O)O)c3ccsc3)C(=O)N2[C@H]1C(=O)O [Ticarcillin sodium],0.00595 (active),0.178 (active),0.116 (active),0.0593 (active),0.00834 (active),0.0131 (active),0.00844 (active),0.0028 (active)
CCCCCCCCNC(C)C(O)c1ccc(SC(C)C)cc1 (stereo not given) [Suloctidil],1.02,0.995,1,0.937,0.992,1.02,1.02,0.997
CCCOc1ccccc1-c1nc2[nH]nnc2c(=O)[nH]1 [Zaprinast],0.998,0.977,0.985,0.989,1,1.02,1,1
CS(=O)(=O)OCCCCOS(C)(=O)=O [Busulfan],1.01,1.04,1.07,1.03,1.02,0.994,1.01,1.01
